The record followed here is the supplement of paper PMC10338343.

The assay has as its system MILI (PIWIL2) piRISC loaded with L1MC piRNA (26 nt). In words: pre-steady-state target cleavage rate (min^-1); guide: L1MC piRNA 5'p-UAACUAAAUACUAUGCAAGCUGUAGG; MIWI and MILI are mouse PIWI proteins and EfPiwi is from a freshwater sponge; tags in brackets are library labels; higher = faster piRNA-guided slicing of the target. An outline of the steps:
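In this Cleave-'n-Seq assay, uncleaved targets were sequenced and normalised to depth and to weakly complementary targets. They came from a transcribed, DNA-blocked target RNA library […] mixed with 1 nM active affinity-purified piRISC carrying one synthetic guide, with or without 500 nM GTSF1 partner protein, in HEPES–potassium acetate buffer at 33 °C for 0–8 or 0–960 min. After three trials were pooled and k3 was capped at 0.0001 min^-1, the pre-steady-state cleavage rate was obtained from a burst-and-steady-state fit.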

Where [1] appears, read: auxiliary factor: 500 nM mouse GTSF1.
Setting [2] is: auxiliary factor: none (no GTSF1).

± gives the standard deviation.
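Note: 1 nM active piRISC with 0.1 nM target library at 33 °C single turnover.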

Consider UCCUGGAUGAGCUUCCAAAGUAUUUAGUUA, for which the “pre-steady-state target cleavage rate” value is 0.0331 ± 0.0072 under setting [1] and 0.00379 ± 0.0027 under setting [2].

Regarding UCCUGGAUGUCCUUGCAUAGUAAUAAGUUA, the “pre-steady-state target cleavage rate” value under setting [1] is 0.0367 ± 0.013 and the “pre-steady-state target cleavage rate” value under setting [2] came out at 0.00284 ± 0.0025.

With UCCUGGAUGUCCUAGCAUAGUAUUAAGUUA, the “pre-steady-state target cleavage rate” value under setting [1] worked out at 0.0366 ± 0.0077 and the “pre-steady-state target cleavage rate” value under setting [2] was 0.00287 ± 0.0022.

As for UCCUGGAUGUCGAAGCAUAGUACUUUAGUUA, the “pre-steady-state target cleavage rate” value was 0.00532 ± 0.0027 under setting [1] and 0.00317 ± 0.002 under setting [2].

In the case of UCCUGGAUGUCCUUGCAUAGUGAUUUAGUUA, the “pre-steady-state target cleavage rate” value under setting [1] came out at 0.0104 ± 0.0052 and the “pre-steady-state target cleavage rate” value under setting [2] came out at 0.00503 ± 0.0028.

UCCUGGAUGAGCUUGCAGAGUAUUUAGUUA: the “pre-steady-state target cleavage rate” value reads like this: under setting [1], 0.0869 ± 0.0095; under setting [2], 0.00792 ± 0.0024.

On to UCCUGGAUGUCCUUGCAAAGUAUUUAGUUA, for which the “pre-steady-state target cleavage rate” value reads like this: under setting [1], 0.0392 ± 0.0098; under setting [2], 0.00687 ± 0.002.

For the sequence UCCUGGAUGAGCUUGGAUAGUAUAUAGUUA, the “pre-steady-state target cleavage rate” value runs as follows: under setting [1], 0.122 ± 0.017; under setting [2], 0.00462 ± 0.0024.

As for UCCUGGAUGUCCUAGCAUAGUAUAUAGUUA, the “pre-steady-state target cleavage rate” value by setting is: under setting [1], 0.0912 ± 0.02; under setting [2], 0.00315 ± 0.0027.

Regarding UCCUGGAUGAGGUUGCAUAGUAUUUAGUAA, the “pre-steady-state target cleavage rate” value was 0.0985 ± 0.018 under setting [1] and 0.004 ± 0.0027 under setting [2].

Regarding UCCUGGAUCAGCUUGCUUAGUAUUUACUUA, the “pre-steady-state target cleavage rate” value was found to be 0.203 ± 0.025 under setting [1] and 0.00642 ± 0.0022 under setting [2].

Take UCCUGGAUGUCCUUGCUUAGUAUAUAGUUA: the “pre-steady-state target cleavage rate” value was 0.0347 ± 0.0085 under setting [1] and 0.0039 ± 0.0023 under setting [2].

Take UCCUGGUACACGUUGCAUAGUAUUUAGUUA: the “pre-steady-state target cleavage rate” value is, setting by setting: under setting [1], 0.19 ± 0.045; under setting [2], 0.0113 ± 0.0051.

Consider UCCUGCUACAGCAUGCUUAGUAUUUAGUUA, for which the “pre-steady-state target cleavage rate” value by setting is: under setting [1], 0.255 ± 0.017; under setting [2], 0.00606 ± 0.0028.

With UCCUGGUACAGCUUGGAUAGUUUUUAGUUA, the “pre-steady-state target cleavage rate” value runs as follows: under setting [1], 0.0597 ± 0.014; under setting [2], 0.00594 ± 0.0035.

As for UCCUGGAUGUGGUUGGAUAGUAUUUAGUUA, the “pre-steady-state target cleavage rate” value runs as follows: under setting [1], 0.109 ± 0.019; under setting [2], 0.00858 ± 0.0028.

Regarding UCCUGCUACUCGUUGCAUAGUAUUUAGUAA, the “pre-steady-state target cleavage rate” value under setting [1] amounted to 0.127 ± 0.02 and the “pre-steady-state target cleavage rate” value under setting [2] turned out to be 0.00373 ± 0.0021.

With UCCUGGUACAGCUUGAUAGUAUUUAGUUA, the “pre-steady-state target cleavage rate” value runs as follows: under setting [1], 0.0803 ± 0.011; under setting [2], 0.00786 ± 0.0031.

With UCCUGGAUCAGGUUGCAAAGUAUUUAGUUA, the “pre-steady-state target cleavage rate” value runs as follows: under setting [1], 0.121 ± 0.011; under setting [2], 0.00902 ± 0.0027.

Take UCCUGGAUGUCGAUGCAUAGUAUUUGAGUUA: the “pre-steady-state target cleavage rate” value under setting [1] was 0.125 ± 0.027 and the “pre-steady-state target cleavage rate” value under setting [2] worked out at 0.00324 ± 0.0024.

As to UCCUGGAUGUGCUAGCAUAGUAUUUAGUAA, the “pre-steady-state target cleavage rate” value was found to be 0.12 ± 0.017 under setting [1] and 0.00339 ± 0.0027 under setting [2].

With UCCUGGAUCAGCUUGCAAUGUAUUUAGUAA, the “pre-steady-state target cleavage rate” value was found to be 0.0826 ± 0.014 under setting [1] and 0.00611 ± 0.0022 under setting [2].

For the sequence UCCUGGAUGUGCUUGAUAGUAUUUAGUUA, the “pre-steady-state target cleavage rate” value by setting is: under setting [1], 0.00721 ± 0.0036; under setting [2], 0.00463 ± 0.002.

Regarding UCCUGGAUCAGCUUGGUUAGUAUUUAGUAA, the “pre-steady-state target cleavage rate” value under setting [1] was 0.256 ± 0.031 and the “pre-steady-state target cleavage rate” value under setting [2] was determined as 0.00444 ± 0.0025.

Consider UCCUGGAUGUGGUUGCAAAGUAUUUAGUUA, for which the “pre-steady-state target cleavage rate” value reads like this: under setting [1], 0.0262 ± 0.0077; under setting [2], 0.00983 ± 0.0026.

For the sequence UCCUGGAUCAGCUUGCUAUGUAUUUAGUUA, the “pre-steady-state target cleavage rate” value is, setting by setting: under setting [1], 0.0176 ± 0.0068; under setting [2], 0.00553 ± 0.0022.

Consider UCCUGGAUGAGCUUGCAAAGUAUUAAGUUA, for which the “pre-steady-state target cleavage rate” value by setting is: under setting [1], 0.0742 ± 0.012; under setting [2], 0.00449 ± 0.0026.

Consider UCCUGGAACAGCUUCGUUAGUAUUUAGUUA, for which the “pre-steady-state target cleavage rate” value was 0.181 ± 0.013 under setting [1] and 0.00414 ± 0.0022 under setting [2].

As for UCCUGGUACAGCUUGGUUAGUAUUUAGUAA, the “pre-steady-state target cleavage rate” value came out at 0.159 ± 0.038 under setting [1] and 0.01 ± 0.0031 under setting [2].

In the case of UCCUGGAUGUCGUUGCAUAGUGUUUAGUUA, the “pre-steady-state target cleavage rate” value under setting [1] was 0.0461 ± 0.01 and the “pre-steady-state target cleavage rate” value under setting [2] amounted to 0.00452 ± 0.0029.

As to UCCUGGAUGUCGUUGCAUACUAUUUAGUUA, the “pre-steady-state target cleavage rate” value was determined as 0.0161 ± 0.0052 under setting [1] and 0.00383 ± 0.002 under setting [2].

For UCCUGGAUGAGCUUGCAAAGUAUUUUGUUA, the “pre-steady-state target cleavage rate” value by setting is: under setting [1], 0.0703 ± 0.019; under setting [2], 0.00392 ± 0.0026.

With UCCUGGAUGUGCUUGCUUUGUAUUUAGUUA, the “pre-steady-state target cleavage rate” value reads like this: under setting [1], 0.0124 ± 0.0051; under setting [2], 0.00696 ± 0.0024.

For the sequence UCCUGGAUGUCCUUGCUUUGUAUUUAGUUA, the “pre-steady-state target cleavage rate” value is, setting by setting: under setting [1], 0.00984 ± 0.0041; under setting [2], 0.00458 ± 0.0025.

As to UCCUGGAUCAGGUUGCAUAGAAUUUAGUUA, the “pre-steady-state target cleavage rate” value under setting [1] came to 0.0266 ± 0.0065 and the “pre-steady-state target cleavage rate” value under setting [2] turned out to be 0.00431 ± 0.0021.

With UCCUGCUACAGCUUGCAAUCUAUUUAGUUA, the “pre-steady-state target cleavage rate” value reads like this: under setting [1], 0.0303 ± 0.0068; under setting [2], 0.00243 ± 0.0019.

UCCUGGAUGAGCUUGCUUAGUAUUUACUUA: the “pre-steady-state target cleavage rate” value runs as follows: under setting [1], 0.124 ± 0.031; under setting [2], 0.00394 ± 0.0031.

On to UCCUGGAUGAGCAUGCAUAGUAUUAAGUUA, for which the “pre-steady-state target cleavage rate” value is, setting by setting: under setting [1], 0.22 ± 0.024; under setting [2], 0.00547 ± 0.0024.

In the case of UCCUGGAUGUGCUUGCAAAGUAUUUACUUA, the “pre-steady-state target cleavage rate” value is, setting by setting: under setting [1], 0.0114 ± 0.0052; under setting [2], 0.00362 ± 0.0028.

Consider “UCCUGGAUGUCGAUGCAUAGUAUUUAGUUC [g2:g17:cont:t1C]”, for which the “pre-steady-state target cleavage rate” value runs as follows: under setting [1], 0.0657 ± 0.0091; under setting [2], 0.00831 ± 0.0023.

As for UCCUGGAUGUCGAUGCAUAGUAAUUAGUUA, the “pre-steady-state target cleavage rate” value was found to be 0.0524 ± 0.011 under setting [1] and 0.00499 ± 0.0021 under setting [2].

For UCCUGGAUGAGCUUCCUUAGUAUUUAGUUA, the “pre-steady-state target cleavage rate” value runs as follows: under setting [1], 0.132 ± 0.019; under setting [2], 0.00577 ± 0.0024.

Regarding UCCUGGAUGUCGAAGCAUAGUAUAUAGUUA, the “pre-steady-state target cleavage rate” value amounted to 0.0508 ± 0.015 under setting [1] and 0.00342 ± 0.0022 under setting [2].

With UCCUGGAUGUCGAUGCAUAGUAGUUAGUUA, the “pre-steady-state target cleavage rate” value runs as follows: under setting [1], 0.0193 ± 0.005; under setting [2], 0.00415 ± 0.0021.

As for UCCUGGAUGAGCAUGCUUAGUAUUUAGUUA, the “pre-steady-state target cleavage rate” value amounted to 0.115 ± 0.011 under setting [1] and 0.0087 ± 0.0027 under setting [2].

As to UCCUGGAUGUGCUUGGAAAGUAUUUAGUUA, the “pre-steady-state target cleavage rate” value under setting [1] came to 0.0377 ± 0.0067 and the “pre-steady-state target cleavage rate” value under setting [2] was found to be 0.00729 ± 0.002.

In the case of “UCCUGGAUGUCGUUGCAUAGUAUUUAGUUU [g2:g18:cont:t1U]”, the “pre-steady-state target cleavage rate” value worked out at 0.128 ± 0.016 under setting [1] and 0.0134 ± 0.0037 under setting [2].

As for UCCUGGAUGUCGUUGCAUAGUAUUUAGUGUA, the “pre-steady-state target cleavage rate” value was determined as 0.17 ± 0.027 under setting [1] and 0.00477 ± 0.0035 under setting [2].

Consider UCCUGGAUCAGCUUGCAUAGUUAUUAGUUA, for which the “pre-steady-state target cleavage rate” value was 0.0248 ± 0.01 under setting [1] and 0.00466 ± 0.0024 under setting [2].

Turning to UCCUGGAUGUCCUUGCAUACAUUUUAGUUA, the “pre-steady-state target cleavage rate” value by setting is: under setting [1], 0.00731 ± 0.0047; under setting [2], 0.00422 ± 0.0019.

In the case of UCCUGGUACACCUUGCUUAGUAUUUAGUUA, the “pre-steady-state target cleavage rate” value under setting [1] turned out to be 0.134 ± 0.024 and the “pre-steady-state target cleavage rate” value under setting [2] came out at 0.0117 ± 0.0037.

For the sequence UCCUGGAUGUGCUUUCAUAGUAUUUAGUUA, the “pre-steady-state target cleavage rate” value reads like this: under setting [1], 0.126 ± 0.018; under setting [2], 0.00919 ± 0.0024.

On to UCCUGGAACAGCUUGCAUAGAUUUUAGUUA, for which the “pre-steady-state target cleavage rate” value came to 0.0289 ± 0.0057 under setting [1] and 0.003 ± 0.0026 under setting [2].

As to UCCUGGUACAGCUUGCAUAGUCAUUUAGUUA, the “pre-steady-state target cleavage rate” value reads like this: under setting [1], 0.0147 ± 0.0072; under setting [2], 0.00451 ± 0.0041.
